Screening data as filed in PubChem.
BAZ2B inh – BAZ2B (human) inhibition. actives 4.4% (n = 360,000). AlphaScreen BAZ2B-H3K14Ac peptide displacement. AID 504333. Potency, µM (series often up to 114 µM), usual class: inhibitors; further: nearly all actives have a fitted effect of over 60% in size
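Complex of BAZ2B and biotin-H3K14Ac (50 nM apiece) forms over 30 min at RT, then faces library compounds up to 110 uM for another 30 min; AlphaScreen beads added, 20 min dark incubation, luminescence read.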
Sfp inh – inhibitors of Bacillus subtilis Sfp phosphopantetheinyl transferase | Q9F4F7 | Biochemical Sfp PPTase activity, qHTS | Potency, µM, hits mostly inhibitors | actives 3.5% (n = 310,000) | AID 1490;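 further: the enzyme is Sfp with the accession as filed and its product quenches rhodamine fluorescence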
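Sfp 15 nM + cpd, 15 min RT; start w/ rhodamine-CoA 5 uM, BHQ-2-YbbR 12.5 uM (final); 50 mM Hepes pH 7.6, 10 mM MgCl2, 0.01% NP-40, 0.01% BSA; read 525/598 nm at 0 and 30 min.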
JMJD2A Tudor – JMJD2A Tudor domain (human) inhibition; AID 504339; actives 4.4% (n = 390,000); Potency, µM (top dose mostly 114 µM), actives largely listed as inhibitors; AlphaScreen JMJD2A-Tudor / H3K4me3 peptide binding; further: nearly all actives have a fitted effect of over 50% in size
G9a block – blocks human histone lysine methyltransferase G9a; Q96KQ7; actives 8.8% (n = 350,000); Potency, µM (top dose mostly 102 µM), hits mostly inhibitors; AID 504332; G9a H3K9 monomethylation, AlphaScreen, 2 h; further: nearly all actives have a fitted effect of over 75% in size
Target sequence (Q96KQ7 913-1193 limits assumed): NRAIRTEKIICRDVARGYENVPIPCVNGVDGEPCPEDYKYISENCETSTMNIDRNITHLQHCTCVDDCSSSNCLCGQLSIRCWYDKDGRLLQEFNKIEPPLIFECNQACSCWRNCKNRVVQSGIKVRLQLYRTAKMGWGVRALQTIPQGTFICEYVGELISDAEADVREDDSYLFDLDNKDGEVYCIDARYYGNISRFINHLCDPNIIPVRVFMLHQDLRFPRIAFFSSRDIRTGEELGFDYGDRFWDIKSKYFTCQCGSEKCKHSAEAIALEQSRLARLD
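G9a (20 nM) was preincubated 15 min with compound, then reacted 2 h at room temperature with 500 nM biotin-H3K9 peptide and 20 µM SAM. Monomethyl-H3K9 detected by AlphaScreen using anti-H3K9me1 antibody.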
HP1b chromo inh – blocks HP1-beta chromodomain binding to methylated histone tails; P83916; AlphaScreen HP1-beta / biotin-H3K9me3 peptide binding; Potency, µM (highest dose often 114 µM), actives largely listed as inhibitors; actives 0.56% (n = 390,000); AID 540317; further: nearly all actives have a fitted effect of over 70% in size
Target sequence (P83916 whole entry, looked up): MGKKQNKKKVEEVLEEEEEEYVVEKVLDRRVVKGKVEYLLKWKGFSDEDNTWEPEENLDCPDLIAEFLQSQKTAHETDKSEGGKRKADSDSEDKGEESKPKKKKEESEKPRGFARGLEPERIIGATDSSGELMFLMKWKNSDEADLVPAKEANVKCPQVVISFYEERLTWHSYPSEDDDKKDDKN
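AlphaScreen: HP1-beta (50 nM) preformed 30 min with biotin-H3(1-18)K9me3 peptide (50 nM) in PBS pH 7.4, 0.01% Tween-20. Compound added for 30 min at RT, then streptavidin donor/nickel chelate acceptor beads (10 ug/mL) for 30 min.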
Numbers stand for hits; n = inactive; u = inconclusive; x = no result given; ! = a repeat was not active; [ ] = remark or other dose. Sampled rows, rich in hits. Any-hit rate of the full collection: about 12%. The call rests on the fitted dose curve; in most records, active means well fitted curve in the direction sought with a large enough effect; inconclusive means small, poorly fitted or top-dose-only effect, or another doubt; inactive means no such curve, though single readings can be large; an effect the other way counts as inactive or inconclusive.

SMILES | BAZ2B inh | Sfp inh | JMJD2A Tudor | G9a block | HP1b chromo inh
CCn1cc(C=C2C(=O)NC(=O)NC2=O)c2ccccc21 | n | n | n | n | n
Oc1c(Cl)c(Cl)c(Cl)c(Cl)c1Cl | x | n | 56µM | x | n
CC(C)(C)NC[C@H](O)c1cc(Cl)c(N)c(Cl)c1 | x | n | x | n[21.5 µM] | x
O=c1[nH]c(=O)n(Cc2ccccc2)c(O)c1/C=N/NCCO | 50µM | n | 56µM | 50µM | n
c1ccc(-c2ccc(-c3n(-c4ccccn4)c4ccccc4[n+]3-c3ccccn3)cc2)cc1 | u | n | u | 35µM | n
CNc1ccc2oc(C[C@H]3O[C@]4(CC[C@H]3C)O[C@H]([C@H](C)C(=O)c3ccc[nH]3)[C@H](C)C[C@H]4C)nc2c1C(=O)O | x | n | x | x | x
C/C(=C\[C@@H](N)C(=O)O)CP(=O)(O)O | x | n | x | x | x
Cc1ccc(CNCc2c(C(=O)O)n(Cc3ccccc3C)c3cc(C)ccc23)cc1 | n | x | n | n | n
CCOc1ccc2nc(N=Nc3c(O)[nH]c(=S)[nH]c3=O)sc2c1 | 22µM | 56µM | u | 35µM | u
Cc1ccc(/C=C2\C(=O)NC(=S)N(c3ccc(F)cc3)C2=O)o1 | 56µM | 45µM | 50µM | 4µM | n
CCOP(=O)(OCC)O/C(=C/Cl)c1ccc(Cl)cc1Cl | x | n | x | n[12.7 µM] | x
C[N+]1(CC(COCc2ccccc2)OC(=O)Cc2ccccc2)CCOCC1 (stereo not drawn) | n | n | u | 8.91µM | n
CCCCCCC[n+]1ccc(-c2cc[n+](CCCCCCC)cc2)cc1 | 79.4µM | n | u | 4.47µM | n
Oc1ccc(/C=N/NP(=S)(c2ccccc2)c2ccccc2)cc1O | u | n | u | u | u
CN1[C@@H]2CC[C@H]1CC(OC(=O)N1Cc3ccccc3NC1=O)C2 (stereo partly drawn) | x | n | x | x | x
O=C(N/N=C/c1c(O)n(-c2cccc3ccccc23)c(=O)[nH]c1=O)c1ccncc1 | 79µM | n | 50µM | n | n
O=C1C=Cc2ccccc2C1=O | 40µM | 2.8µM | x | 8.9µM | x
Cc1ccccc1CN1CCN(Cc2ccccc2)CC1 | n | n | n | x | n
COc1cccc(N=Cc2c(O)n(Cc3ccco3)c(=O)[nH]c2=O)c1 | n | n | n | u | n
CN(C)C1CSSSC1 | x | n | x | x | x
CCN(CC)Cc1cc(Nc2ccnc3cc(Cl)ccc23)ccc1O | 50µM! | n | n | u | n
CC1CCN(CC#CCOc2ccc(Cl)cc2)CC1 | 50.1µM | n | 35.5µM | n[0.501 µM] | u
CCCCC/C=C\C/C=C\C/C=C\C/C=C\CCCC(=O)NCCCl | x | 32µM | x | u | x
Cc1nn(Cc2ccccc2)c(C)c1C=C1C(=O)NC(=O)NC1=O | n | n | n | n | n
O=C1NC(=O)C(=Cc2ccc(N3CCN(C(=O)c4ccccc4)CC3)c([N+](=O)[O-])c2)C(=O)N1 | u | 28µM | 40µM | 11µM | u
SMILES | BAZ2B inh | Sfp inh | JMJD2A Tudor | G9a block | HP1b chromo inh
CCCCn1c(O)c(C=NCc2ccc3c(c2)OCO3)c(=O)[nH]c1=O | n | 50µM | n | n | n
CCCCCC(O)C1C(=O)OC(C)C(O)\C=C/C=C\C=C/C=C\C=C(\C)C(O)C(O)C(O)CC(O)CC(O)CC(O)CC(O)CC1O (stereo not drawn) | x | n | x | n[12.7 µM] | x
O=c1[nH]c(=S)[nH]c(O)c1N=Nc1ccc(SC(F)F)cc1 | n | n | n | 45µM | n
Nc1ccc(N=Nc2ccccc2)cc1 | 22.4µM | n | 44.7µM | 44.7µM | u
O=Cc1ccc(O)c(O)c1 | 56µM | 32µM | 22µM | u | n
Cc1ccccc1C(=O)NNC(=S)NC(=O)COc1ccccc1 | u | u | 4.47µM | 0.562µM | u
CCN1CCN(c2ccc(N)c(C)c2)CC1 | n | n | n | 45µM | n
CCCCn1c(O)c(C(C)=Nc2ccc(C(=O)O)cc2)c(=O)[nH]c1=O | u | n | u | 45µM | n
O=C1NC(=O)[C@]2(Cc3ccccc3N3CCN(c4ccccc4)CC32)C(=O)N1Cc1ccccc1 (stereo partly drawn) | n | n | u | 5µM | n
COC(=O)[C@@H]1C[C@@]2(O)[C@H](O)[C@H](O)[C@H](O)C[C@H]2N1Cc1cccnc1 | x | n | x | x | x
Brc1ccc2[nH]cc(/C=N/N3CCCCC3)c2c1 | 44.7µM | n | 50.1µM | u | u
Brc1ccc2c(c1)C(OC1CN3CCC1CC3)c1ccccc1CS2 (stereo not drawn) | n | n | n | 16µM | n
CCC(C)C(=O)c1c(O)c(C)c2oc3c(C)c(O)c(C(=O)C(C)CC)c(O)c3c2c1O (stereo not drawn) | x | n | x | x | x
C[C@H]1CO1 | x | n | x | x | x
NCCc1c[nH]c2ccc(OCc3ccccc3)cc12 | u | n | n | 50µM | n
CCCCCn1c(N)c(C(=O)NCCN2CCOCC2)c2nc3ccccc3nc21 | n | n | n | n | n
O=c1[nH]c(=O)n(Cc2ccco2)c(O)c1C=NCc1ccc2c(c1)OCO2 | n | u | n | n | n
CCCCC/C=C\C/C=C\C/C=C\C/C=C\CCCC(=O)O | n | 63µM! | x | 16µM! | x
COc1ccc(CCNCC2CCCO2)cc1 (stereo not drawn) | u | n | 28.2µM | x | u
COCC(C)OC(=O)c1c(N)n(Cc2ccco2)c2nc3ccccc3nc12 (stereo not drawn) | n | 32µM | n | n | n
Nc1ccc(Br)cc1 | x | x | n | x | n
CCOC(=O)c1ccc(N2C(=O)c3n[nH]c(-c4cccs4)c3C2c2ccc(Cl)cc2Cl)cc1 (stereo not drawn) | x | x | u | n | n
COc1ccccc1N1CCN(Cc2c(F)cccc2F)CC1 | n | n | n | n[12.7 µM] | n
